A selection: hits, their analogues and other compounds. The true share with any hit is near 5.9%.
DAX1 inh – NR0B1 (DAX1) inhibition. P51843. HEK293 Gal4-DAX1 luciferase reporter, luminescence. inhibition, % at 6.75 µM. actives 0.99% (n = 340,000). AID 504766;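 active means inhibition above the mean over all tested compounds plus 3 SD, cut at about 4.2% in these data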;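 further: 0% = DAX1-transfected cells with DMSO and 100% = empty-vector control cells with DMSO; inhibition shows as a rise in luminescence from relieved DAX1 repression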
HSP90 inh – inhibitors of HSP90 luciferase refolding in rabbit reticulocyte lysate; luciferase refolding luminescence, 3 h; inhibition, % at 5.6 µM; actives 0.91% (n = 290,000); AID 1789;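 active means inhibition above the screen-wide mean plus 3 SD, computed separately per campaign, cut at about 16% in these data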;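 further: 0% = DMSO wells and 100% = 60 µM geldanamycin wells; inhibitors lower the luminescence because luciferase stays unfolded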
AHR act – activates the human aryl hydrocarbon receptor. AID 2796. activation, % at 5 µM. AHR-responsive luciferase reporter cells, luminescence. actives 2.5% (n = 320,000); in the data active means activation above about 47%;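 further: 0% = vehicle wells and 100% = reference agonist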
Target sequence (P35869 whole entry, looked up): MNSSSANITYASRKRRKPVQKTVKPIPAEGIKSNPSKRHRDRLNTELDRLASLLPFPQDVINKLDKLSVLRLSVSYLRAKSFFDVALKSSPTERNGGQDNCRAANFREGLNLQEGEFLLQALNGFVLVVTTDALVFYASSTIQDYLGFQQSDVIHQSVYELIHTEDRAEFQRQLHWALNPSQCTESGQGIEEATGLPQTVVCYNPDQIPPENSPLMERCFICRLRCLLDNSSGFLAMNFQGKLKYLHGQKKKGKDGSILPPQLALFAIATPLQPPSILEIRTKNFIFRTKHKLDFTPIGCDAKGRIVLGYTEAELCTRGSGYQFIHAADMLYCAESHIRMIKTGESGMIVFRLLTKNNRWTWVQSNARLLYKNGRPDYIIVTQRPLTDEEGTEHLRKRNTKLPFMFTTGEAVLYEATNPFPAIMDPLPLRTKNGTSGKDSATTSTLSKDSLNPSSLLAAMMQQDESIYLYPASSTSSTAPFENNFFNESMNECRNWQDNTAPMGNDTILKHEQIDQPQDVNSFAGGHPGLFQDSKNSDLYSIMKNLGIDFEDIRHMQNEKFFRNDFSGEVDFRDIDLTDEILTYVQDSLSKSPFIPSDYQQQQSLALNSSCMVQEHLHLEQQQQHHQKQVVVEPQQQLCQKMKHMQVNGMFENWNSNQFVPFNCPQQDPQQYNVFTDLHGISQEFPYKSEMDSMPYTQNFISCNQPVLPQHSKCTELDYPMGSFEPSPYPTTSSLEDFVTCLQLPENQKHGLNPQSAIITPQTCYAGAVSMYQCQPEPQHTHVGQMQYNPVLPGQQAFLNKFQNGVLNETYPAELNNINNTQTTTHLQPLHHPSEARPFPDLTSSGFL
HSF-1 act – increases HSF-1 driven luciferase reporter signal; NIH3T3-HGL HSF-1 luciferase reporter, MG132, 8 h; 100% = twice DMSO control signal; activation, % at 9 µM; actives 1.7% (n = 300,000); AID 504408;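 active means mean replicate activation of at least 50% with a set share of replicates each reaching 50%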;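 further: 0% = median of the neutral control wells and 100% = twice that signal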
HSF1 inh – HSF1 inhibition | NIH3T3-HGL HSE-luciferase, MG132-induced, luminescence 8 h; hits give low values | activity change, negative = inhibition, % at 7.5 µM (by protocol) | actives 0.77% (n = 300,000) | AID 2098;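 active means more than half of replicate wells show activity change below -50%, luminescence cut by over half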;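 further: luciferase reports HSF-1 transcriptional activity via heat shock element; 0% = median of DMSO wells and -100% = zero luminescence signal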
GAA850 FXN act – frataxin GAA850 promoter activation | activation, % at 6 µM | HEK293 lucGAA850 FXN promoter luciferase reporter, 24 h; percent of 10 µM SAHA response | actives 0.56% (n = 360,000);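 active means activation above the average of all compounds screened plus 3 SD, cutoff fixed separately per campaign, cut at about 7.5% in these data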;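 further: 0% = DMSO wells and 100% = 10 µM SAHA wells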
AHR act cf – human AHR activation, confirmation; shares compounds with AHR act; human cells, AHR-responsive luciferase reporter, luminescence; activation, % at 9 µM; actives 87% (n = 2,300); AID 2845; in the data active means activation above about 49%;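 further: HepG2 hepatoma cells carrying a DRE-driven firefly luciferase reporter; 0% = vehicle wells and 100% = reference agonist wells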
PXR counter – PXR activation, counter-screen for AHR activators. shares compounds with AHR act. cell-based PXR reporter, luciferase luminescence. activation, % at 11.6 µM. actives 88% (n = 2,300). AID 434939; in the data active means activation above about 11%;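 further: human hepatoma DPX-2 cells expressing full-length human PXR; 0% = DMSO and 100% = reference agonist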
* = called active by the depositor; . = no result shown.

SMILES	DAX1 inh	HSP90 inh	AHR act	HSF-1 act	HSF1 inh	GAA850 FXN act	AHR act cf	PXR counter
CC1=NN(C(N)=S)C(=O)C1N=Nc1cccc(Cl)c1 (stereo not given)	1.0	3.9	85.0*	22.6	19.4	3.8	148.2*	27.2*
O=c1cc(CSc2nnc3ccccn23)c2c(ccc3ccccc32)o1	2.3	0.3	84.1*	16.3	12.2	-1.2	64.8*	28.9*
C=CCNc1nc(N)c([N+](=O)[O-])c(Nc2ccccc2OC)n1	-1.5	-1.4	116.2*	-3.5	-7.9	3.8	123.0*	21.0*
COc1cc(C2Nc3ccccc3C(=O)N2c2ccc(Cl)cc2)c(Cl)cc1OCC(=O)O (stereo not given)	2.9	10.3	115.9*	34.1	5.7	5.1	88.6*	15.2*
O=C(CSc1ncn[nH]1)N1N=C2/C(=C/c3ccccc3)CCCC2C1c1ccccc1 (stereo not given)	-1.9	0.3	98.1*	-18.0	1.9	-2.6	87.7*	73.7*
NC(=O)NC(=O)C(c1ccccc1)N1CCN(S(=O)(=O)c2ccc(Br)s2)CC1 (stereo not given)	-0.7	.	-1.6	.	.	-0.2	.	.
O=C(NC1CC1)C1CC(=O)N(c2cccc(Cl)c2)C1 (stereo not given)	-0.8	3.8	4.5	31.3	2.9	1.7	.	.
CC1=C(O)C(=O)OC1c1c(Cl)cccc1Cl (stereo not given)	1.0	3.2	-2.5	-0.6	2.3	-0.4	.	.
COc1ccc(-c2cc(-c3cc(OC)ccc3O)[nH]n2)cc1	3.0	0.4	158.8*	0.5	1.4	3.9	140.3*	17.7*
O=C1C(Cl)=C(Nc2ccc(O)cc2)C(=O)c2ccccc21	-2.9	6.4	131.8*	15.1	10.8	-3.0	111.7*	.
CCOc1ccc(NC(=O)c2oc3ccccc3c2NC(=O)CC)cc1	.	-0.7	95.0*	7.1	-0.1	.	57.9*	29.3*
Cc1ccc([C@H]2C[C@@H](O)[C@H](n3cc(COC(=O)c4ccccc4)nn3)CN2C(=O)c2cccs2)cc1	0.0	.	.	.	.	-0.5	.	.
CCC(C)Nc1nc(N)c([N+](=O)[O-])c(Nc2cc(OC)ccc2OC)n1 (stereo not given)	0.6	3.3	80.1*	1.9	5.7	2.6	126.7*	76.0*
COc1ccc(S(=O)(=O)Nc2ccc3c(c2)C(=O)N([C@H](C)CO)C[C@H](C)[C@@H](CN(C)S(=O)(=O)c2c(C)noc2C)O3)cc1	-1.2	.	-0.7	.	.	1.8	.	.
Cc1nc(C)c(C(=O)N/N=C/c2c[nH]c3ccccc23)s1	-0.8	7.7	84.4*	12.5	0.7	-0.7	47.3*	.
Cc1cnc(NC(=O)c2ccc(-c3nc4ccccc4s3)o2)s1	0.0	-1.7	88.8*	3.7	-3.8	3.3	113.6*	14.2*
CC(=O)Nc1ccc(NC(=O)CSc2ccc(C(F)(F)F)cc2[N+](=O)[O-])cc1	-1.5	-0.3	0.9	12.9	-2.8	1.3	.	.
COc1ccc(S(=O)(=O)Nc2cc3c4c(oc3c3ccccc23)CC(C)(C)CC4=O)cc1	0.2	0.3	37.9	32.3	11.4	1.3	.	.
O=C(CSc1ccc2ccccc2n1)c1ccc2c(c1)OCO2	1.8	6.7	102.6*	36.0	3.5	4.2	27.3	23.9*
Nc1c(C(=O)Nc2ccc(Cl)c(C(=O)O)c2)sc2nc3c(cc12)CCCC3	0.0	3.5	-1.5	10.2	2.3	1.1	.	.
Cc1ccc2[nH]c3c(NCCCN4CCCC4=O)ncnc3c2c1	-0.1	-4.3	85.8*	8.5	6.9	3.8	84.4*	161.5*
COC(=O)c1[nH]c2cc(OC)c(OC)cc2c1NC(=O)CN1C[C@H]2C[C@@H](C1)c1cccc(=O)n1C2	0.6	.	1.2	.	.	1.2	.	.
CCn1c(SCC(=O)NCC2CCCO2)nc2c([nH]c3ccccc32)c1=O (stereo not given)	-0.3	3.0	80.2*	45.6	12.5	-0.6	88.0*	80.0*
Cc1cc(S(=O)(=O)N2CCCOC2CNC(=O)C(=O)NCCc2ccco2)ccc1F (stereo not given)	0.0	-0.9	2.7	-6.1	-3.5	0.3	.	.
Cc1nc2ccccc2c2nc3ccccc3n12	-0.5	1.5	35.7	20.2	-8.1	3.0	.	.
SMILES	DAX1 inh	HSP90 inh	AHR act	HSF-1 act	HSF1 inh	GAA850 FXN act	AHR act cf	PXR counter
O=C(/C(=C/O)N=Nc1ccccc1)c1ccc(Cl)cc1	-0.5	-1.4	1.1	-24.2	-22.4	1.9	.	.
Cc1c(C(=O)N/N=C/c2ccc(-c3ccccc3[N+](=O)[O-])o2)sc(N)c1C#N	0.0	-1.5	133.4*	23.4	8.1	0.6	162.8*	50.4*
OCCNc1ncnc2c1ncn2[C@H]1CN(Cc2ccncc2)C[C@@H](CO)O1	.	.	.	.	.	-0.5	.	.
Cc1ccccc1NC(=O)/C(C#N)=C\c1ccsc1	1.1	-0.2	83.6*	15.3	15.7	5.6	49.6*	62.3*
O=C(Nc1cccnc1)c1cc(-c2ccccc2)on1	0.0	4.6	4.3	8.8	8.8	1.2	.	.
OC1(C#Cc2c(-c3ccsc3)oc3ccc(N4CCOCC4)cc23)CCCCC1	-0.1	.	110.9*	19.4	12.5	1.4	120.0*	80.3*
Cc1ccc(C(=O)Nc2ccc3c(c2)OCO3)o1	1.4	-1.8	122.0*	16.9	13.9	4.0	107.8*	39.2*
O=C(O)c1ccccc1C(=O)NCCc1ccc(Cl)cc1	1.4	2.2	96.6*	10.9	4.0	0.7	63.7*	10.5*
COc1ccc(NC(=O)N(C)C[C@H]2Oc3ccc(NC(=O)Nc4c(C)noc4C)cc3C(=O)N([C@H](C)CO)C[C@H]2C)cc1	0.6	.	1.2	.	.	-1.4	.	.
CNC(=S)Nc1cccc(-c2cnc3ccccc3n2)c1	1.2	5.6	118.0*	42.8	7.2	1.2	99.6*	19.4*
Cc1cccc(-n2cnc3sc(C)c(C)c3c2=O)c1	-1.6	-0.8	-0.1	10.3	1.6	1.6	.	.
COc1ccccc1NC(=O)Nc1cnccn1	1.1	0.4	-0.7	0.4	-6.5	4.8	.	.
COc1cc(/C=N/Nc2nncn2N)ccc1OCc1c(C)no[n+]1[O-]	-1.5	6.5	3.2	41.0	31.9	-2.4	.	.
COc1ccccc1NC(=O)N1CCC(c2nc3cc(C)c(C)cc3[nH]2)CC1	-1.6	0.9	133.2*	-12.4	-13.1	1.9	33.5	56.2*
COc1ccc2nc(NN=C(C)c3ccccn3)cc(C)c2c1	-4.9	.	.	.	.	0.8	.	.
Cc1cccc(C(=O)OCC(=O)NCc2cccs2)c1	0.5	2.3	0.0	1.9	0.8	4.0	.	.
Nc1[nH]nc2ncc3cc4ccccc4nc3c12	-0.7	-6.1	9.1	-30.7	-20.2	1.1	.	.
CCc1ccc(/C=N/NC(=O)c2c[nH]c3ccccc23)s1	0.0	-1.1	85.3*	57.8*	25.2	1.0	38.8	42.3*

Source: PubChem (several laboratories)
